# PubChem BioAssay (NCATS)
# Records with an inconclusive call do not appear. Entries that show only a call come without a potency. The source made the active and inactive calls. Calls follow the shape of the dose curve; as a rule, active = well fitted cell-killing curve with a large enough effect; inconclusive = small, poorly fitted or top-dose-only effect; inactive = no such curve, though single readings can be large or run the other way.
# Experiment: Cell Viability - LYMP2-001 (AID 921);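 also: cells exposed to compound for 24 h at 37 °C; nearly all actives have a fitted effect of over 70% in size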
# Conditions: LYMP2-001 lymphoblastoid cell viability; series mostly up to 92.2 µM
# Description: NIH Chemical Genomics Center [NCGC]
# NIH Molecular Libraries Screening Centers Network [MLSCN]
# National Institutes of Environmental Health Sciences [NIEHS]
# National Toxicology Program [NTP]
# We have developed a 1536-well cell-based assay for quantitative high throughput screening (qHTS) against a number of cell lines to determine in vitro cytotoxicity of small molecules. This particular assay uses a human lymphoblastoid cell line (LYMP2-001) purchased from Coriell Institute for Medical Research.
# NCGC Assay Protocol Summary:
# The CellTiter-Glo luminescent cell viability assay (Promega) is a homogeneous method to measure the number of viable cells in culture. The end point readout of this assay is based on quantitation of intracellular ATP, an indicator of metabolic activity, using the luciferase reaction. Luciferase catalyzes the oxidation of beetle Luciferin to oxyluciferin and light in the presence of ATP. The luminescent signal is proportional to amount of ATP present.
# Using the CellTiter-Glo luminescent cell viability assay, the amount of cellular ATP was measured in the lymphoblastoid cell line with complete culture medium following compound treatment for 24 hours. The assay was performed in opaque white Kalypsys 1536-well plates. In the screen, tetraoctylammonium bromide was used as positive control. Library compounds were measured for their ability to cause acute toxicity in the cell line, as reflected by a decrease in intracellular ATP levels, in a concentration-dependent manner. […] AC50 values were determined from concentration-response data modeled with the standard Hill equation.
# qHTS protocol for CellTiter Glo lymphoblastoid cellular assay
# [Step] [Parameter] [Value] [Description]
# 1. Reagent; 5 uL; 2500 lymphoblastoid cells/well
# 2. Time; 5 hr; 37 C incubation
# 4. Controls; 23 nL; Tetraoctylammonium bromide 6.4pM to 92 uM
# 5. Time; 24 hr; 37 C incubation
# 6. Reagent; 5 uL; CellTiter Glo reagent
# 7. Time; 30 min; Room Temperature
# 8. Detection; Luminescence; Viewlux plate reader
# Keywords: cell viability, cytotoxicity, lymphoblastoid cell line, luminescence, NTPHTS, NTPHTS_NCGC, NIEHS, DSSTox, MLSMR, MLSCN, NIH Roadmap, qHTS, NCGC
row,SMILES,Potency
1,CC(=O)CCc1ccccc1,inactive
2,COc1ccccc1[N+](=O)[O-],inactive
3,NC(=O)c1cccc([N+](=O)[O-])c1,inactive
4,Nc1cccc(C(F)(F)F)c1,inactive
5,N#CCc1ccccc1[N+](=O)[O-],inactive
6,Cc1cccc(C(=O)O)c1[N+](=O)[O-],inactive
7,Cc1cccc2sc(N)nc12,inactive
8,CCCCOCCOCCSC#N,inactive
9,Cc1cccc2ccccc12,inactive
10,C=Cc1ccc(C=C)cc1,inactive
11,c1ccsc1,inactive
12,Cc1c(N)cccc1N,inactive
13,C1CCCC1,inactive
14,S=C([S-])NCCNC(=S)[S-].[Zn+2],inactive
15,c1ccc2[nH]cnc2c1,inactive
16,O=[N+]([O-])c1ccc2nc[nH]c2c1,inactive
17,c1ccc(Oc2ccccc2)cc1,inactive
18,O=Cc1ccc(Cl)cc1,inactive
19,Cc1cscn1,inactive
20,O=Cc1ccc(C(=O)O)cc1,inactive

row,SMILES,Potency
1,CCC(C)(C)OC,inactive
2,CCCCCCCCCCCCC1CO1 (stereo not given),inactive
3,NCCCCCCN,inactive
4,c1ccc(Nc2ccccc2)cc1,inactive
5,Clc1ccc(Cl)c(Cl)c1Cl,inactive
6,CCCCC(CC)COC(=O)CCCCC(=O)OCC(CC)CCCC (stereo not given),inactive
7,CC(=O)c1cc(C)oc1C,inactive
8,Cc1ccc(C)o1,inactive
9,C1CCC2OC2C1 (stereo not given),inactive
10,CC/C=C1/OC(=O)c2ccccc21,inactive
11,Cc1cc(C)c(N)cc1C,inactive
12,CCC(=O)/C=C/C1C(C)=CCCC1(C)C (stereo not given),inactive
13,O=C(Cl)c1c(Cl)cccc1Cl,inactive
14,CC(C)(C)OCC1CO1 (stereo not given),inactive
15,CC(C)(c1cc(Br)c(OCC(Br)CBr)c(Br)c1)c1cc(Br)c(OCC(Br)CBr)c(Br)c1 (stereo not given),inactive
16,CCCC(C)CO (stereo not given),inactive
17,ICCc1ccccc1,inactive
18,Cc1ccc2ccccc2c1[N+](=O)[O-],inactive
19,CCOC(=O)OCC,inactive
20,CC(C)CCOC(=O)/C=C/c1ccccc1,inactive
